High-throughput results: PubChem BioAssay, several laboratories
Shown are actives, neighbours in structure and some others; about 27% of the full set was active somewhere.
CYP2C19 inhib – inhibitors of human CYP2C19. P33261. inhibition, % at 5 µM. AID 778. 96,000 tested, 21% active. CYP2C19 Supersomes, luciferin-H EGE luminescence, 30 min;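 active = CYP2C19 inhibition above a set limit at 5 µM in the primary screen, cut at about 50% in these data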;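 also: plate controls were negative control wells for no effect and 2.5 mM tranylcypromine positive control for full effect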
Target sequence (P33261 whole entry, looked up): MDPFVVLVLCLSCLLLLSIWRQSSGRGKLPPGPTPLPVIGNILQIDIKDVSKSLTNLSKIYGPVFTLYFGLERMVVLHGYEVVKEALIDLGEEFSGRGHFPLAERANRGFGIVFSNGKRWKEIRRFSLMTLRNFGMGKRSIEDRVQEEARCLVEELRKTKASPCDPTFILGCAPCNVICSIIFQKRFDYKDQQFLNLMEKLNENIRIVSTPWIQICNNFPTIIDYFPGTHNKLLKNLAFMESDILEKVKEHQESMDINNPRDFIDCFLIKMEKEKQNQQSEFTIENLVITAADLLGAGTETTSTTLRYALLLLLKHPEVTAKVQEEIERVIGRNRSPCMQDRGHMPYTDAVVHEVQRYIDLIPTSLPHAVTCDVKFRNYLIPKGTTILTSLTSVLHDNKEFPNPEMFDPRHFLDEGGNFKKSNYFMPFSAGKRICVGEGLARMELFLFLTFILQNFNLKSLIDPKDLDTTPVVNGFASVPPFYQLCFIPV
sEH inhibitor – soluble epoxide hydrolase (human) inhibition; P34913; recombinant human sEH enzymatic activity assay; inhibition, % at 2 µM; 91,000 tested, 0.34% active; in the data active = inhibition above about 80%
CYP2C9 inhib – inhibitors of human CYP2C9. inhibition, % at 5 µM. P11712. 96,000 tested, 20% active. AID 777. CYP2C9 Supersomes, luciferin-H conversion, luminescence;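 active = blocking of liver enzyme CYP2C9 beyond about 50% at 5 µM, limit read from the data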
CYP2C9 activ – activators of human CYP2C9. activation factor at 5 µM. 96,000 tested, 1.4% active. P11712. recombinant CYP2C9, luciferin-H conversion, luminescence; hits give high values; factor 1 = untreated enzyme, 0 = blocked;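 active = activation factor of 2 or more for CYP2C9 at a 5 µM dose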;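 also: 0 = sulfaphenazole-blocked wells and 1 = vehicle-only wells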
sEH act – soluble epoxide hydrolase (human) activation; activation, % at 2 µM; purified human sEH enzymatic activity, activator screen; P34913; 91,000 tested, 0.04% active; in the data active = activation above about 37%
CYP2C19 act – increases human CYP2C19 enzyme activity | recombinant CYP2C19, luciferin-H EGE luminescence; hits give high values; 0 = fully inhibited enzyme, 1 = untreated enzyme | activation factor at 5 µM | 96,000 tested, under 10 active;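 active = activation factor of at least 2 at 5 µM in the primary screen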;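 also: 0 = wells with 2.5 mM tranylcypromine and 1 = vehicle-only wells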
* = called active by the depositor; / = no result given.

SMILES | CYP2C19 inhib | sEH inhibitor | CYP2C9 inhib | CYP2C9 activ | sEH act | CYP2C19 act
COC(=O)c1ccccc1S(=O)(=O)Nc1ccc(OC)nc1 | 85* | -10 | 23 | 0.8 | 10 | 0.2
Cc1cccc2cc(COC(=O)C(C)C)c(=O)[nH]c12 | 12 | / | -5 | 1.1 | / | 0.9
O=C1CNC(=O)N1Cc1ccc(Br)cc1 | 37 | 3 | 17 | 0.8 | 0 | 0.6
CC1CCC(Nc2nnnn2-c2ccccc2)CC1 (stereo unspecified) | -7 | 10 | -11 | 1.1 | -8 | 1.1
O=C1NC(=O)c2cc(NC(=O)C3CCCCC3)ccc21 | 3 | 11 | -3 | 1 | -11 | 1
Cc1ccccc1OCCCN1CCCC1 | -11 | -5 | -9 | 1.1 | 4 | 1.1
COc1cccc(/C=N/NC(=O)CCc2ccccc2)c1 | 60* | 14 | 5 | 0.9 | -12 | 0.4
CC(=O)c1ccc(OCCCC(=O)OCC(=O)N2CCN(c3ccccc3)CC2)cc1 | 14 | 7 | 16 | 0.8 | -7 | 0.9
O=C(c1ccco1)N1C(=O)c2cccc3cccc1c23 | 14 | 1 | -276 | 3.8* | 4 | 0.9
CCCOC(=O)CSC1=C(C#N)C(c2ccc3c(c2)OCO3)CC(=O)N1 (stereo unspecified) | 92* | / | 97* | 0 | / | 0.1
CCOc1ccc(NC(=O)c2ccc3snnc3c2)cc1 | / | 19 | / | / | -19 | /
COc1ccc(CCNC(=O)CC2Nc3ccccc3NC2=O)cc1OC (stereo unspecified) | 21 | / | 27 | 0.7 | / | 0.8
COc1ccccc1N1CCN(C(CNS(=O)(=O)c2ccc(C)cc2)c2cccnc2)CC1 (stereo unspecified) | 58* | 2 | 18 | 0.8 | -3 | 0.4
COc1cc(OC)cc(C(=O)N2CCN=C2SCc2cccnc2)c1 | 100* | 2 | 90* | 0.1 | -3 | 0
CCCCCCCCCCCC(=O)N/N=C/c1ccco1 | 26 | -4 | 56* | 0.4 | 5 | 0.7
O=C(NCc1ccccc1)c1ccc(S(=O)(=O)C(F)F)cc1 | 68* | -16 | 9 | 0.9 | 18 | 0.3
O=C(O)C1CCCN(S(=O)(=O)c2ccc(Cl)s2)C1 (stereo unspecified) | 1 | -5 | 10 | 0.9 | 4 | 1
CCCC(=O)N=C1SC2CS(=O)(=O)CC2N1c1ccc(C(C)=O)cc1 (stereo unspecified) | 7 | 16 | 42 | 0.6 | -16 | 0.9
O=C(C1c2ccccc2Oc2ccccc21)N1CCN(c2ccc(Cl)cc2)CC1 | 94* | 7 | 85* | 0.2 | -5 | 0.1
CCN(CC)C(=O)Oc1ccc(NC(C)=O)cc1 | -12 | 3 | -12 | 1.1 | 0 | 1.1
CCOC(=O)NC(O)C(=O)c1cccs1 (stereo unspecified) | -9 | / | -9 | 1.1 | / | 1.1
O=C(c1cccs1)N(Cc1cccc(Cl)c1)C1CCS(=O)(=O)C1 (stereo unspecified) | 17 | -5 | 28 | 0.7 | 3 | 0.8
COc1cccc(S(=O)(=O)Nc2ccc(C(=O)N3CCN(C(=O)c4ccco4)CC3)cc2)c1 | / | -1 | / | / | 5 | /
O=C(CCS(=O)(=O)c1cccc2nonc12)NCCc1ccccc1 | 53* | / | 3 | 1 | / | 0.5
COc1ccc(Cl)cc1NC(=O)CSc1nncn1-c1cccnc1 | 94* | -4 | 34 | 0.7 | 4 | 0.1
SMILES | CYP2C19 inhib | sEH inhibitor | CYP2C9 inhib | CYP2C9 activ | sEH act | CYP2C19 act
O=C(Nc1ccc(-n2nncc2-c2ccco2)cc1)c1cc2ccccc2oc1=O | 44 | -12 | 63* | 0.4 | 14 | 0.6
CC(C)CNS(=O)(=O)c1ccc(S(=O)(=O)N2CCCN(Cc3ccccc3)C2)cc1 | 50* | 14 | 28 | 0.7 | -12 | 0.5
Cc1ccc(S(=O)(=O)Nc2nonc2C)cc1 | -10 | -2 | 13 | 0.9 | 1 | 1.1
CCc1nc(SCC(=O)c2cc(C)ccc2C)n[nH]1 | 32 | 6 | -60 | 1.6 | -8 | 0.7
O=C1CSC(c2ccccc2)N1c1nnc(C23CC4CC(CC(C4)C2)C3)s1 (stereo unspecified) | 14 | -4 | 14 | 0.9 | 6 | 0.9
COc1ccc(Br)cc1/C=N/NC(=O)CNC(=O)/C=C/c1ccccc1 | 22 | -8 | 28 | 0.7 | 9 | 0.8
COc1ccc(C(=O)N(c2ccccc2)C2C=CS(=O)(=O)C2)cc1 (stereo unspecified) | 0 | -3 | -6 | 1.1 | 3 | 1
CCOCCn1c(C(C)O)nc2ccccc21 (stereo unspecified) | / | -4 | / | / | 7 | /
CCOC(=O)C1=C(c2ccccc2)NC(SCC(=O)Nc2cccc(C)c2)=C(C#N)C1c1ccco1 (stereo unspecified) | 60* | 6 | 92* | 0.1 | -6 | 0.4
CCC1CCCCN1C(=O)CSc1nc2ccsc2c(=O)n1Cc1ccccc1 (stereo unspecified) | 50* | 0 | 70* | 0.3 | -2 | 0.5
O=C(CN1CCCCC1)Nc1cccc(Br)c1 | 33 | -2 | -6 | 1.1 | 2 | 0.7
O=C1C2C3C=CC([C@@H]2C(=O)N1C1CCCCC1)[C@H]1C(=O)N(C2CCCCC2)C(=O)C31 (stereo partly specified) | 6 | -4 | 0 | 1 | 8 | 0.9
CCC1(CC)C(=O)NC(=O)NC1=NCCc1c[nH]c2ccccc12 | 34 | 6 | 21 | 0.8 | -7 | 0.7
CCOC(=O)c1cnc2ccc(C(=O)OC)cc2c1Nc1ccc2c(c1)OCCO2 | 27 | 12 | 54* | 0.5 | -10 | 0.7
Cc1onc(-c2ccccc2)c1C(=O)Nc1ccc2c(c1)OCO2 | 99* | 17 | 79* | 0.2 | -13 | 0
CCn1c(COc2ccccc2)nnc1SCc1ccc(C#N)cc1 | 22 | 15 | 17 | 0.8 | -13 | 0.8
O=C(CSc1nnc(-c2ccco2)n1-c1ccccc1)NCc1ccc2c(c1)OCO2 | 47 | 14 | 40 | 0.6 | -12 | 0.5
CC(=O)Cn1c(N2CCC(Cc3ccccc3)CC2)nc2c1c(=O)[nH]c(=O)n2C | 50* | / | 16 | 0.8 | / | 0.5
COC(=O)c1cccc(Oc2nc3c(c(=O)n(C)c(=O)n3C)n2C(C)C)c1 | 34 | -31 | 75* | 0.3 | 29 | 0.7
CCOC(=O)c1cnc(SC)nc1Nc1cccc(F)c1 | 35 | 4 | 70* | 0.3 | -3 | 0.6
COc1ccccc1NC(=O)NCCN1C(=O)C2C3C=CC(C3)C2C1=O (stereo unspecified) | 66* | / | 3 | 1 | / | 0.3
COc1cccc(C(C(=O)Nc2ccc(F)cc2)N(C(=O)Cn2nnc3ccccc32)C2CC2)c1 (stereo unspecified) | 44 | 8 | 37 | 0.6 | -6 | 0.6
c1ccc(-n2ncc3c(N4CCN(c5ccccn5)CC4)nc(N4CCOCC4)nc32)cc1 | 18 | / | 25 | 0.8 | / | 0.8
O=c1c2c([nH]c3ccccc13)CCCC2 | 4 | -7 | -139 | 2.4* | 4 | 1
